Experimental data from PubChem BioAssay (NCI).
The panel holds about 83,000 compounds, 20% with a hit somewhere; the sample as a whole holds those more often.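 Each cell line was grown in a 96-well plate and treated with one concentration of compound for 48 hours. Values below 10 were considered active.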 Unmarked numbers belong to inactive results. Activity calls are given as the source filed them.

How the values were obtained:
Experiment in all cases: NCI-60 one-dose screen, 48 h (100 = growth as untreated, 0 = no growth, -100 = all killed)
Conditions in all cases: 10 µM unless noted
NCI-H23 lung = test system: NCI-H23 lung
NCI-H226 lung = test system: NCI-H226 lung
NCI-H322M lung = test system: NCI-H322M lung
HOP-62 NSCLC = test system: HOP-62 NSCLC
NCI-H460 lung = test system: NCI-H460 lung
NCI-H522 lung = test system: NCI-H522 lung
A549/ATCC NSCLC = test system: A549/ATCC NSCLC
786-0 renal = test system: 786-0 renal
COLO 205 colon = test system: COLO 205 colon

**Q.** For `COc1ccc(-c2ccnc(SCc3cc4ccccc4[nH]c3=O)n2)cc1OC`, which growth (NCI-H23 lung) is on record?
**A.** 15.6%

**Q.** What about the growth (NCI-H226 lung) of the same compound?
**A.** -23.1% (active)

**Q.** And the growth (NCI-H322M lung)?
**A.** -51.5% (active)

**Q.** And the growth (HOP-62 NSCLC)?
**A.** -53.5% (active)

**Q.** And the growth (NCI-H460 lung)?
**A.** 8.25% (active)

**Q.** And the growth (NCI-H522 lung)?
**A.** -21.2% (active)

**Q.** What about the growth (A549/ATCC NSCLC) of the same compound?
**A.** 11.7%

**Q.** What about the growth (786-0 renal) of the same compound?
**A.** -25.4% (active)

**Q.** And the growth (COLO 205 colon)?
**A.** 4.51% (active)

**Q.** How did the growth (NCI-H23 lung) turn out when `CCCCSc1nc(Nc2ccc(C(C)=O)cc2)c(C#N)c(-c2ccc(OC)cc2)n1` was run?
**A.** 60.8%

**Q.** What about the growth (NCI-H226 lung) of the same compound?
**A.** 31.3%

**Q.** And the growth (NCI-H322M lung)?
**A.** 75.4%

**Q.** And the growth (HOP-62 NSCLC)?
**A.** 73.9%

**Q.** And the growth (NCI-H460 lung)?
**A.** 27.6%

**Q.** What about the growth (NCI-H522 lung) of the same compound?
**A.** 87.8%

**Q.** What about the growth (A549/ATCC NSCLC) of the same compound?
**A.** 45.5%

**Q.** What about the growth (786-0 renal) of the same compound?
**A.** -12.4% (active)

**Q.** And the growth (COLO 205 colon)?
**A.** 82.3%

**Q.** Which results are given for `Clc1ccc(-c2ccc(OCCCN3CCN(c4ccncc4)CC3)cc2)cc1`?
**A.** growth (NCI-H23 lung): 50.7%; growth (NCI-H226 lung): 62.5%; growth (NCI-H322M lung): 91%; growth (HOP-62 NSCLC): 54.3%; growth (NCI-H460 lung): -6.61% (active); growth (NCI-H522 lung): 67.8%; growth (A549/ATCC NSCLC): 59.1%; growth (786-0 renal): 56.4%; growth (COLO 205 colon): -77.8% (active)

**Q.** For `C/C(=N\N=C1/C(=O)Nc2ccc(Cl)cc21)c1ccc2c(c1)Nc1ccccc1S2`, which growth (NCI-H23 lung) is on record?
**A.** -28.2% (active)

**Q.** And the growth (NCI-H226 lung)?
**A.** 31.3%

**Q.** And the growth (NCI-H322M lung)?
**A.** 28.3%

**Q.** And the growth (HOP-62 NSCLC)?
**A.** 19.3%

**Q.** What about the growth (NCI-H460 lung) of the same compound?
**A.** -21.9% (active)

**Q.** What about the growth (NCI-H522 lung) of the same compound?
**A.** -34% (active)

**Q.** What about the growth (A549/ATCC NSCLC) of the same compound?
**A.** -6.39% (active)

**Q.** What about the growth (786-0 renal) of the same compound?
**A.** -70% (active)

**Q.** And the growth (COLO 205 colon)?
**A.** -41.7% (active)

**Q.** Which results are given for `COc1ccc(-c2nc3cc(C)ccc3n2CC(=O)N=Nc2c(O)[nH]c3ccc(OC)cc23)cc1`?
**A.** growth (NCI-H23 lung): -65.1% (active); growth (NCI-H226 lung): -66.6% (active); growth (NCI-H322M lung): -4.47% (active); growth (HOP-62 NSCLC): -70.5% (active); growth (NCI-H460 lung): -48% (active); growth (NCI-H522 lung): -40.9% (active); growth (A549/ATCC NSCLC): -49.7% (active); growth (786-0 renal): -69.3% (active); growth (COLO 205 colon): -68.2% (active)

**Q.** `COc1cc(/C=C/C(=O)c2nnn(-c3ccc(Cl)cc3)c2C)cc(OC)c1OC` was tested. Which growth (NCI-H23 lung) did it give?
**A.** 26.9%

**Q.** And the growth (NCI-H226 lung)?
**A.** 40%

**Q.** What about the growth (NCI-H322M lung) of the same compound?
**A.** 63.1%

**Q.** And the growth (HOP-62 NSCLC)?
**A.** 37.2%

**Q.** What about the growth (NCI-H460 lung) of the same compound?
**A.** 14.2%

**Q.** And the growth (NCI-H522 lung)?
**A.** 28%

**Q.** And the growth (A549/ATCC NSCLC)?
**A.** 34.9%

**Q.** And the growth (786-0 renal)?
**A.** 65.8%

**Q.** And the growth (COLO 205 colon)?
**A.** 41.5%

**Q.** What does the source list for `Cn1cc(-c2nnc(N)nc2-c2c[nH]c3ccccc23)c2cccnc21`?
**A.** growth (NCI-H23 lung): 65.7%; growth (NCI-H226 lung): 71.1%; growth (NCI-H322M lung): 69.9%; growth (HOP-62 NSCLC): 48.1%; growth (NCI-H460 lung): 15.2%; growth (NCI-H522 lung): 21.4%; growth (A549/ATCC NSCLC): 46%; growth (786-0 renal): 54.9%; growth (COLO 205 colon): 25.9%

**Q.** What does the source list for `COC(=O)C[C@](O)(CCCC(C)(C)O)C(=O)O[C@H]1C(OC)=C[C@@]23CCCN2CCc2cc4c(cc2[C@@H]13)OCO4`?
**A.** growth (NCI-H23 lung): -53.9% (active); growth (NCI-H226 lung): -21.4% (active); growth (NCI-H322M lung): -3.53% (active); growth (HOP-62 NSCLC): 14.3%; growth (NCI-H460 lung): -3.74% (active); growth (NCI-H522 lung): -68.7% (active); growth (A549/ATCC NSCLC): -18.5% (active); growth (786-0 renal): -14.4% (active); growth (COLO 205 colon): -42.3% (active)

**Q.** With `CCCCSc1nc(Nc2ccc(S(N)(=O)=O)cc2)c(C#N)c(-c2cc(OC)c(OC)c(OC)c2)n1` as the compound, how does the growth (NCI-H23 lung) read?
**A.** 82.9%

**Q.** And the growth (NCI-H226 lung)?
**A.** 59.3%

**Q.** What about the growth (NCI-H322M lung) of the same compound?
**A.** 75.1%

**Q.** What about the growth (HOP-62 NSCLC) of the same compound?
**A.** 81.4%

**Q.** What about the growth (NCI-H460 lung) of the same compound?
**A.** 35.9%

**Q.** What about the growth (NCI-H522 lung) of the same compound?
**A.** 63.2%

**Q.** And the growth (A549/ATCC NSCLC)?
**A.** 32.2%

**Q.** What about the growth (786-0 renal) of the same compound?
**A.** 57.1%

**Q.** And the growth (COLO 205 colon)?
**A.** 39.8%

**Q.** `COc1c(F)ccc(C(=O)Nc2ccc3nc(NC(=O)C4CCCN(S(=O)(=O)c5ccc(C(F)(F)F)cc5)C4)sc3c2)c1F` (stereo not given) was tested. Which growth (NCI-H23 lung) did it give?
**A.** 94.4%

**Q.** And the growth (NCI-H226 lung)?
**A.** 81.3%

**Q.** And the growth (NCI-H322M lung)?
**A.** 91.9%

**Q.** What about the growth (HOP-62 NSCLC) of the same compound?
**A.** 94.6%

**Q.** And the growth (NCI-H460 lung)?
**A.** 78%

**Q.** And the growth (NCI-H522 lung)?
**A.** 76%

**Q.** And the growth (A549/ATCC NSCLC)?
**A.** 75.3%

**Q.** And the growth (786-0 renal)?
**A.** 62.9%

**Q.** And the growth (COLO 205 colon)?
**A.** 84.2%
